Bioassay records from PubChem BioAssay.
HepG2 tox-1: HepG2 cytotoxicity, counter-screen for TGF-b inhibitors; HepG2 CAGA-GFP viability, ATP luminescence, 18 h; Potency, µM (highest dose often 46.1 µM), without a hit: at the top dose activity change, negative = cytotoxicity, most hits filed as cytotoxic; 0.76% of 410,000 active; note: potency is the fitted concentration of half-maximal effect
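HepG2 CAGA-GFP cells (1000/well, DMEM with 1% FBS) received compound, then TGF-beta at 500 pg/mL final, and were incubated 18 hours at 37 degrees C. Viability was read by CellTiter-Glo luminescence. Media-only wells were set as complete cell-killing and DMSO as no toxicity.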
IL-1B inflam inh: blocks inflammasome-driven IL-1 beta release; THP-1 LPS/ATP IL-1B secretion, AlphaLISA, 16 h; active compounds read low; activity change, % at 57.5 µM; 4.7% of 360,000 active; in the data active = activity change below about -50%; inconclusive = mostly about -30% to -49%; note: % is set by controls: 0 for no effect and ±100 for the full control effect
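Secreted IL-1B measured by AlphaLISA bead assay after 16 h compound exposure of THP-1 cells; compounds (final up to 57.5 uM) added 1 h before LPS (250 ng/mL) and ATP (1.25 mM) stimulation; lower signal means less secretion.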
TDP1 cell CPT: growth inhibition of DT40 Tdp1-/-;hTDP1 cells with camptothecin (screen for TDP1 inhibitors); chicken DT40 Tdp1-/-;hTDP1 cells + 20 nM CPT, ATP luminescence, 48 h; Potency, µM (series often up to 46.2 µM), without a hit: at the top dose activity change, negative = growth inhibition, usual class: inhibitors; 12% of 420,000 active; AID 686979; note: potency is the fitted concentration of half-maximal effect; % is set by controls: 0 for no effect and ±100 for the full control effect; nearly all actives have a fitted effect of over 55% in size
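Chicken DT40 Tdp1-/- cells stably complemented with human TDP1 were seeded at 400 cells/well in medium containing 20 nM camptothecin, exposed to pin-transferred compounds, and grown at 37 °C for at least 48 hr. Viability was read as ATP luminescence.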
TGFb inhibitor: blocks TGF-b signaling; HepG2 CAGA-GFP TGF-b/SMAD3 reporter, GFP fluorescence, 18 h; TGF-beta stimulated, 500 pg/mL final; Potency, µM (doses to about 46.1 µM), without a hit: at the highest dose activity, negative = inhibition, actives largely listed as inhibitors; 1.2% of 410,000 active; note: potency is the fitted concentration of half-maximal effect; % is set by controls: 0 for no effect and ±100 for the full control effect; nearly all actives have a fitted effect of over 65% in size
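HEPG2 CAGA-GFP, 1000 cells/well; 2 h settle, 37 C; cpd via pin tool; TGF-b 500 pg/mL final; 18 h, 37 C; GFP imaging ex488/em500-530; %Activity normalised to -TGF-b and +DMSO controls; CRC fit, curve class.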
DT40 TDP1 no CPT: qHTS for Inhibitors of human tyrosyl-DNA phosphodiesterase 1 (TDP1): qHTS in cells in absence of CPT. Potency, µM (doses to about 46.2 µM), for inactives: top-dose activity change, negative = growth inhibition, usual class: inhibitors. DT40 Tdp1-/- hTDP1 cells, no CPT, ATP luminescence, 48 h. 15% of 420,000 active; note: potency is the fitted concentration of half-maximal effect; % is set by controls: 0 for no effect and ±100 for the full control effect; nearly all actives have a fitted effect of over 55% in size
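Stably hTDP1-transfected Tdp1-null chicken DT40 cells were treated with library compounds minus camptothecin and grown for at least 48 hr at 37 °C, after which cellular ATP was quantified by luminescence.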
TDP1 block: inhibitors of human tyrosyl-DNA phosphodiesterase TDP1. recombinant TDP1, AlphaScreen DNA substrate cleavage. Potency, µM (highest dose often 130 µM), for the others: top-dose activity change, negative = inhibition, most hits filed as inhibitors. Q9NUW8. 0.28% of 350,000 active; note: potency is the fitted concentration of half-maximal effect; % is set by controls: 0 for no effect and ±100 for the full control effect; nearly all actives have a fitted effect of over 40% in size
Target sequence (Q9NUW8 whole entry, looked up): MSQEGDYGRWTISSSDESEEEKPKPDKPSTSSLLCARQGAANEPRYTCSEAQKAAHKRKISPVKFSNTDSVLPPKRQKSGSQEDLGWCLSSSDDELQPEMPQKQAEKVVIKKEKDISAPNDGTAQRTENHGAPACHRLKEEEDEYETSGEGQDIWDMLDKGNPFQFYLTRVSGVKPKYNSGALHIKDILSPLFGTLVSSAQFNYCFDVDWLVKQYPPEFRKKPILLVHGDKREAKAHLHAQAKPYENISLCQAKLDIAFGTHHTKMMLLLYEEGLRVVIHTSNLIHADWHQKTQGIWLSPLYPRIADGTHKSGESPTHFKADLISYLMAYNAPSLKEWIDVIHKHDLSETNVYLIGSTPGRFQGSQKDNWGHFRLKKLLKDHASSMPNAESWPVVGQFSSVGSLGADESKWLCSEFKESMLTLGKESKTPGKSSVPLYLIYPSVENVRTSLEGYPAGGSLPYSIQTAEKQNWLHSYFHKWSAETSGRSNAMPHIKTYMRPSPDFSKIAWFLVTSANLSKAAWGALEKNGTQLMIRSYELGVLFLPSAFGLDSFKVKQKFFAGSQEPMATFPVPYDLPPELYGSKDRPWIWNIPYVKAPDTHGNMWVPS
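Here, a 5' biotin and 3' phosphotyrosine-FITC DNA oligonucleotide reports Tdp1 activity: intact substrate bridges AlphaScreen beads, while cleavage leaves a 3' phosphate and drops signal. All incubations at room temperature.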
TGFb CAGA inh: TGF-b pathway inhibition, cherry-pick retest; shares compounds with TGFb inhibitor; Potency, µM (doses to about 46.1 µM), for the others: at the highest dose activity, negative = inhibition, hits mostly inhibitors; 63% of 1,600 active; HepG2 CAGA-GFP TGF-b reporter, GFP fluorescence, 18 h; cells stimulated with TGF-beta, 500 pg/mL; note: potency is the fitted concentration of half-maximal effect; % is set by controls: 0 for no effect and ±100 for the full control effect; nearly all actives have a fitted effect of over 65% in size
HepG2 tox-2: counter-screen for TGF-b inhibitors: cytotoxicity in HepG2 cells; shares compounds with TGFb inhibitor; HepG2 CAGA-GFP viability, ATP luminescence, 18 h; cells stimulated with TGF-beta, 500 pg/mL; Potency, µM (top dose mostly 46.1 µM), without a hit: at the highest dose activity, negative = cytotoxicity, actives largely listed as inhibitors; 27% of 1,600 active; note: potency is the fitted concentration of half-maximal effect; % is set by controls: 0 for no effect and ±100 for the full control effect; nearly all actives have a fitted effect of over 70% in size
CCL64 TGFb inh: orthogonal confirmation of TGF-b inhibitors in CCL64 cells; shares compounds with TGFb inhibitor; CCL64 CAGA-GFP reporter, TGF-b stimulated, GFP fluorescence, 18 h; Potency, µM (doses to about 46.1 µM), for inactives: top-dose activity, negative = inhibition, most hits filed as inhibitors; 41% of 1,600 active; AID 720536; note: potency is the fitted concentration of half-maximal effect; nearly all actives have a fitted effect of over 65% in size
TGFb COP inh: TGF-b inhibition validated with COP promoter. shares compounds with TGFb inhibitor. HepG2 COP-GFP TGF-b reporter, GFP fluorescence, 18 h; cells stimulated by added recombinant TGF-beta. Potency, µM (titrated, usually from 46.1 µM), without a hit: at the highest dose activity, negative = inhibition, hits mostly inhibitors. 3% of 1,600 active. AID 720537; note: potency is the fitted concentration of half-maximal effect; nearly all actives have a fitted effect of over 70% in size
Numbers without * were called inactive; ? = inconclusive; / = not tested or not shown. Compounds with a hit are over-represented: about 18% of the library has one in this group of screens. Unless noted, calls come from the whole dose curve; as a rule, active = well fitted curve in the direction sought with a large enough effect; inconclusive = small, poorly fitted or top-dose-only effect, or another doubt; inactive = no such curve, though single readings can be large; an effect the other way counts as inactive or inconclusive.

SMILES	HepG2 tox-1	IL-1B inflam inh	TDP1 cell CPT	TGFb inhibitor	DT40 TDP1 no CPT	TDP1 block	TGFb CAGA inh	HepG2 tox-2	CCL64 TGFb inh	TGFb COP inh
C=CCNC(=S)N/N=C(\C)c1ccccn1	-26%	-12	0.01µM*	2.8µM*	0.018µM*	10%	10µM*	?	1.3µM*	-4%
COc1cccc(-c2cnc3c(NC=O)cc(-c4cccc(NC(C)=O)c4)cn23)c1	-3%	143	18µM*	7.1µM*	21µM*	/	5.8µM*	?	15µM*	56%
Cc1ccc(S(=O)(=O)Nc2cccc(-n3cnnn3)c2)cc1	0%	4	32%	14%	2%	3%	/	/	/	/
COC(=O)C1=C(CS(=O)(=O)c2ccccc2)NC(=O)NC1c1ccccc1 (centres undefined)	-1%	10	-1%	-9%	7%	1%	/	/	/	/
O=C1c2ccccc2NC(c2ccccc2O)N1Cc1ccccc1 (centres undefined)	/	/	/	/	/	-1%	/	/	/	/
C/C(=N\NC(=O)c1ccccc1-n1cccc1)c1ccccn1	-36%	112	2.1µM*	14µM*	1.8µM*	/	10µM*	?	?	21%
C=CC[C@H](CC(=O)N(CCO)Cc1ccccc1)C(=O)N[C@H](COC(=O)[C@@H](CC=C)Cc1ccc(F)cc1)Cc1c[nH]c2ccccc12	-23%	-56*	?	13µM*	?	5%	16µM*	-23%	?	13%
COC(=O)c1ccc(C(=O)OC)c(NC(=O)CSc2cccc[n+]2[O-])c1	6.3µM*	90	0.92µM*	3.5µM*	0.73µM*	8%	-15%	6%	-8%	11%
O=C(CSc1cccc[n+]1[O-])Nc1ccccc1Oc1ccccc1	-22%	-102*	0.92µM*	?	1.5µM*	0%	-10%	6%	4%	-4%
CNC(=O)CN(CCN(CCN(CC(=O)[O-])CC(=O)NC)CC(=O)[O-])CC(=O)[O-].O.[Gd+3]	/	/	-1%	/	2%	/	/	/	/	/
COc1ccc2nc(NC(=O)c3cc(C)oc3C)sc2c1	-51%	-10	?	4%	?	-1%	/	/	/	/
NC(Cc1ccc(F)cc1)c1csc(Nc2ccc(C(F)(F)F)cn2)n1 (centres undefined)	-111%	-55*	13µM*	10µM*	9.2µM*	/	?	?	?	-27%
Cc1nn(-c2ccccc2)c(Cl)c1C(=O)NCCCCNC(=O)c1c(C)nn(-c2ccccc2)c1Cl	-2%	-14	4%	29%	-5%	7%	/	/	/	/
